Drawing on PubChem BioAssay AID743172 (National Center for Advancing Translational Sciences (NCATS), 2013), this text covers Potency for four compounds.

Inconclusive results are not listed. Activity calls are given as the source filed them. The call rests on the fitted dose curve; in most records, active means well fitted activation curve with a large enough effect; inconclusive means small, poorly fitted or top-dose-only effect; inactive means no such curve, though single readings can be large or run the other way.

This assay is described as follows: Extended Characterization of HPGD Inhibitors: PGE2 Assay in LNCaP Cells. The conditions noted are these: PGE2 HTRF level, 16 h. An excerpt:
The central role of HPGD is to inactivate prostaglandins such as prostaglandin E2 (PGE2) or prostaglandin D2 (PGD2). These prostaglandins are involved in a number of processes, including inflammation, differentiation, and cellular signaling, which makes HPGD an important target for pharmacological intervention. A number of prostaglandins of particular biological interest have been identified as substrates of HPGD. […] Over-production of PGE2 has been reported to promote tumor-associated neovascularization, cell proliferation, and tumor growth. […] In this orthogonal assay, we set out to measure if compounds were able to increase PGE2 production NIH Chemical Genomics Center [NCGC] NIH Molecular Libraries Probe Centers Network [MLPCN] MLPCN Grant: MH084681 Assay Submitter (PI): Structural Genomics Consortium
A549 cells, LNCaP cells or media were dispensed in 384-well plates (ProxiPlate-384 Plus, PerkinElmer, Shelton, CT) at 5,000 cells/9.9 uL/well using a CappAero384 multichannel pipette (Odense, Denmark). Separately on the plate, 10 uL of PGE2 calibration standards at a starting assay concentration of 5,000 pg/mL (1:2 dilution, 12-points, n = 1, prepared in media, Cisbio, Bedford, MA) were dispensed. Compounds (100 nL, final concentration range from 41.9 nM to 100 uM) were transferred using an ATS Acoustic Liquid Dispenser (EDC Biosystems, Fremont, CA). After being mixed using an automated liquid handler (CyBio, Jena, Germany), samples were incubated (37 deg C, 5% CO2, under a humidified atmosphere) for 16 hours. PGE2 labeled conjugates were added to each well, first 5 uL of PGE2-d2, followed by 5 uL of anti-PGE2-cryptate, centrifuged (1,500 rpm, 15 sec) and incubated (RT, protected from light) for 5 hours. Time-resolved fluorescence intensity (320 nm excitation, 615 and 665 nm emission) was measured using an Envision plate reader (PerkinElmer). Data was expressed as the ratio of 665 nm/615 nm emissions. Concentration (pg/mL) of samples were calculated from a 4-parameter logistic calibration curves of the PGE2 standards.
Background: In TR-FRET formats the signal depends on donor and acceptor labels being close together.
In the case of `COc1ccc(-n2c(C)cc(-c3nnc4n3CCCCC4)c2C)cc1`, the Potency was 2800 nM (active).

On to `Cc1cc(-c2nnc3n2CCCCC3)c(C)n1-c1ccc(Cl)cc1`, for which the Potency was 2220 nM (active).

With `Cc1cc(-c2nnc3n2CCCCC3)c(C)n1-c1ccc(C(C)(C)C)cc1`, the Potency was 2220 nM (active).

With `Cc1cc(-c2nnc3n2CCCCC3)c(C)n1-c1cccnc1`, the Potency is 4430 nM (active).
